Data published in PubChem BioAssay AID1159580 (chemical genetic matrix, 2015).
Values joined by “and” are separate entries in the source; they are usually repeats but may differ in a detail not shown here. Equal entries are not always repeated. Screen size: about 5,500 compounds; about 2,000 (36%) were called active. Inconclusive results (about 18%) are left out. Rule as the data show it: active = normalized growth mostly below about 0.91 (no sharp cut-off); inconclusive = no clear call, values can overlap the other calls; inactive = mostly above about 0.92. The list shows a part of the results.

Test: chemical genetic growth profiling, strain panel (AID 1159580);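 also: tested at 20 µM; growth read once vehicle control cultures reached saturation at 30 °C; 1 = growth at the plate median or of vehicle wells; lower values mean less growth of the strain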
Conditions: S. cerevisiae deletion strains, growth OD

Measured: normalized growth

COc1cc2c(cc1OC)C(=O)C(CC1CCN(Cc3ccccc3)CC1)C2 (stereo not given)
0.657 (active) and 1.01 (inactive): locus YJL095W, strain BCK1, stronger effect = lower value
active: locus YAL026C, strain drs2, stronger effect = lower value 0.606 | locus YDL074C, strain BRE1, stronger effect = lower value 0.734 | locus YDL134C, strain PPH21, stronger effect = lower value 0.798 | locus YDR101C, strain arx1, stronger effect = lower value 0.904 | locus YDR137W, strain rgp1, stronger effect = lower value 0.627 | locus YDR162C, strain NBP2, stronger effect = lower value 0.807 | locus YDR318W, strain mcm21, stronger effect = lower value 0.913 | locus YDR502C, strain sam2, stronger effect = lower value 0.834 | locus YER167W, strain BCK2, stronger effect = lower value 0.829 | locus YGL248W, strain PDE1, stronger effect = lower value 0.818 | locus YGL253W, strain hxk2, stronger effect = lower value 0.891 | locus YGR078C, strain PAC10, stronger effect = lower value 0.821 | locus YGR135W, strain pre9, stronger effect = lower value 0.787 | locus YGR229C, strain SMI1, stronger effect = lower value 0.523 | locus YGR252W, strain gcn5, stronger effect = lower value 0.742 | locus YHR129C, strain ARP1, stronger effect = lower value 0.876 | locus YJL187C, strain SWE1 (second series), stronger effect = lower value 0.849
inactive: locus YAL013W, strain DEP1, stronger effect = lower value 0.953 | locus YAL021C, strain ccr4, stronger effect = lower value 0.942 | locus YAL030W, strain snc1, stronger effect = lower value 1.01 | locus YBL061C, strain skt5, stronger effect = lower value 0.974 | locus YBR009C, strain hhf1, stronger effect = lower value 0.975 | locus YBR021W, strain FUR4, stronger effect = lower value 1.03 | locus YBR023C, strain chs3, stronger effect = lower value 0.988 | locus YBR171W, strain sec66, stronger effect = lower value 1.03 | locus YBR229C, strain ROT2, stronger effect = lower value 1.01 | locus YBR279W, strain paf1, stronger effect = lower value 0.972 | locus YCL011C, strain gbp2, stronger effect = lower value 0.978 | locus YCL016C, strain dcc1, stronger effect = lower value 0.986 | locus YCL029C, strain bik1, stronger effect = lower value 0.989 | locus YCL061C, strain MRC1, stronger effect = lower value 0.967 | locus YCL069W, strain vba3, stronger effect = lower value 1.02 | locus YCR088W, strain abp1, stronger effect = lower value 1.01 | locus YDL005C, strain med2, stronger effect = lower value 1.03 | locus YDL035C, strain GPR1, stronger effect = lower value 0.869 | locus YDL040C, strain nat1, stronger effect = lower value 0.981 | locus YDL101C, strain DUN1, stronger effect = lower value 0.948 | locus YDL185W, strain tfp1, stronger effect = lower value 0.998 | locus YDL192W, strain arf1, stronger effect = lower value 0.926 | locus YDR001C, strain nth1, stronger effect = lower value 1.02 | locus YDR069C, strain doa4, stronger effect = lower value 0.935 | locus YDR150W, strain NUM1, stronger effect = lower value 0.977 | locus YDR159W, strain sac3, stronger effect = lower value 0.953 | locus YDR195W, strain ref2 1.08 | locus YDR297W, strain sur2, stronger effect = lower value 0.989 | locus YDR334W, strain swr1, stronger effect = lower value 1.02 | locus YDR335W, strain msn5, stronger effect = lower value 0.999 | locus YDR388W, stronger effect = lower value 0.998 | locus YDR392W, strain spt3, stronger effect = lower value 1.09 | locus YEL003W, strain gim4, stronger effect = lower value 0.988 | locus YEL037C, strain rad23, stronger effect = lower value 1.02 | locus YEL061C, strain CIN8 (second series), stronger effect = lower value 1.04 | locus YEL061C, strain CIN8, stronger effect = lower value 1.06 | locus YER015W, strain faa2, stronger effect = lower value 0.947 | locus YER016W, strain bim1, stronger effect = lower value 1 | locus YER110C, stronger effect = lower value 0.992 | locus YER111C, strain swi4, stronger effect = lower value 1.02 | locus YER155C, strain BEM2 (second series), stronger effect = lower value 1.02 | locus YER155C, strain BEM2, stronger effect = lower value 1.01 | locus YFR010W, strain ubp6, stronger effect = lower value 1.03 | locus YGL078C, strain dbp3, stronger effect = lower value 0.976 | locus YGL086W, strain mad1, stronger effect = lower value 0.954 | locus YGL167C, strain pmr1, stronger effect = lower value 0.961 | locus YGL173C, strain kem1, stronger effect = lower value 1.01 | locus YGL227W, strain vid30, stronger effect = lower value 1.06 | locus YGL240W, strain doc1, stronger effect = lower value 0.994 | locus YHR013C, strain ard1, stronger effect = lower value 0.955 | locus YHR027C, strain rpn1, stronger effect = lower value 0.99 | locus YHR030C, strain SLT2, stronger effect = lower value 0.94 and 0.973 | locus YHR079C, strain IRE1 (second series), stronger effect = lower value 0.951 | locus YHR079C, strain IRE1, stronger effect = lower value 0.949 | locus YHR094C, strain hxt1, stronger effect = lower value 1 | locus YHR142W, strain chs7, stronger effect = lower value 0.919 | locus YHR200W, strain rpn10, stronger effect = lower value 0.973 | locus YIL066C, strain RNR3, stronger effect = lower value 0.896 | locus YIL073C, strain SPO22, stronger effect = lower value 0.904 | locus YIL125W, strain kgd1, stronger effect = lower value 1.01 | locus YIR030C, strain dcg1, stronger effect = lower value 0.985 | locus YJL092W, strain hpr5, stronger effect = lower value 1.02 | locus YJL095W, strain BCK1 (second series), stronger effect = lower value 0.994 | locus YJL115W, strain asf1, stronger effect = lower value 1.02 | locus YJL129C, strain trk1, stronger effect = lower value 0.896 | locus YJL134W, strain LCB3, stronger effect = lower value 0.996 | locus YJL154C, strain vps35, stronger effect = lower value 1.01 | locus YJL164C, strain tpk1, stronger effect = lower value 1 | locus YJL166W, strain qcr8, stronger effect = lower value 0.931 | locus YJL168C, strain set2, stronger effect = lower value 0.998 | locus YJL187C, strain SWE1, stronger effect = lower value 0.975 | locus YJR043C, strain POL32, stronger effect = lower value 0.872
